# High-throughput results as filed in PubChem BioAssay.
# Tg IFNy HTS: inhibitors of Toxoplasma gondii growth with IFN-gamma; Toxoplasma gondii growth in IFN-gamma-treated host cells; hits give low values; activity change, negative = inhibition, % (test concentration not listed); 69,000 compounds, 3.8% hits; AID 1259416; in the data active means activity change below about -70%, passing the limit was not always enough;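 further: host cells are HeLa cells infected with Toxoplasma gondii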
# * hit, by the source's call; i = inactive; ! = not active in a repeat. This is one part of a sample in which hits are shown more often than they occur.
SMILES,Tg IFNy HTS
Brc1ccc(-n2nnnc2CSc2ncn[nH]2)cc1,13
CC1=C(C(=O)NCCN2CCOCC2)C2(CCN(S(C)(=O)=O)CC2)OC1=O,29
CCOc1ccc(NC(=O)Cn2c(=O)cc(-c3nc(C(C)C)no3)c3ccccc32)cc1,115
C=CCn1c2ccccc2n2c(C(=O)CC)c(-c3ccccc3)nc12,-98*
CCCCCCCCc1ccc(CCC(N)(CO)CO)cc1,-82*!
CN(C)CCOCc1nnc2n1CCN(S(C)(=O)=O)C2,5
CCN(CCn1cccn1)Cc1ccc2cccc(O)c2n1,6
CCOC(=O)c1cc(NC(=O)c2ccc(F)c(Cl)c2)ccc1Oc1cncc(Cl)c1,-90*
COc1ccc(-c2nc3c(s2)CN(S(=O)(=O)c2ccc(NC(C)=O)cc2)CC3)cc1,-26
COc1cccc(OC)c1C(=O)NCCc1csc(-c2ccc(Cl)cc2)n1,35
COc1ccc(S(=O)(=O)Nc2ccc3c(c2)C(=O)N([C@H](C)CO)C[C@@H](C)[C@H](CN(C)Cc2ccc(C(F)(F)F)cc2)OCCCC[C@H](C)O3)cc1,-101*
Cc1[nH]n(-c2ccccc2)c(=O)c1C(=O)c1ccccc1,98
CCn1ncc(S(=O)(=O)Nc2ccc3c(c2)nc(C)n3CCO)c1C,-23
CC(=O)N1CCC2(CC1)OC(=O)C(C)=C2C(=O)Nc1ccc(F)cc1F,70
Cc1nc(-c2ccc(Cl)cc2)sc1CCNS(=O)(=O)c1ccccc1F,-72*
CCn1ccnc1Cn1cnc(-c2ccccc2)c1-c1c(OC)cccc1OC,2
Cc1nc(Nc2n[nH]c3c2CN(C(=O)N[C@H](CN(C)C)c2ccccc2)C3(C)C)c2sccc2n1,-75*
CC(C)CN1C(=O)CCc2cc(NS(=O)(=O)c3ccccc3Cl)ccc21,9
Cc1cc2cc(C)c3nnc(SCC(=O)N4CCc5ccccc5C4)n3c2cc1C,-37
O=C(c1ccc(F)cc1)N1CC[C@H]2[C@@H]1CCN2CC1CC1,2
CCOC(=O)c1c(C)nc2ccc(Cl)cc2c1-c1ccccc1,-5
COc1ccccc1CNC(=O)c1cc2cc(S(=O)(=O)N(C)C)ccc2n1Cc1ccncc1,1
O=C(O)C1(Cc2ccc(-c3ccccc3)cc2)CCNC1 (stereo not given),32
C[C@H](CO)N1C[C@H](C)[C@H](CN(C)C(=O)c2cnccn2)Oc2cc(C#CCC3CCCC3)ccc2S1(=O)=O,-100*
COc1ccc(C(=O)O/N=C2\CCSc3ccc(F)cc32)cc1,80
SMILES,Tg IFNy HTS
c1ccc(-c2[nH]cnc2-c2cccc(-n3cccn3)c2)cc1,-95*
Clc1cccc(-c2nccn2-c2ccc(-n3cnnn3)cc2)c1,1
CCN1C(=O)C2(CCN(C(=O)N(C)C)CC2)CC12CCN(C(=O)CC(C)C)CC2,-22
CC(=O)N1C[C@@H]2CC(F)(F)C[C@@H]2C1,-24
COc1cc2c(cc1OC)C(c1ccccc1)=NCC2,-28
COc1ccc2c(c1)c(CC(=O)N1CCOCC1)c(C)n2C(=O)c1ccc(Cl)cc1,-1
Cc1nc(COC[C@]23CCC[C@@H]2CN(S(C)(=O)=O)C3)cs1,-11
Nc1nc2c(s1)CN(C(=O)C1CC3(CCNCC3)CN1)CC2 (stereo not given),-34
COC(=O)CCC(=O)N1CCC2(CC1)CC2,8
COc1cc(-c2coc3cc(OCc4ccccc4)c(OC)c(O)c3c2=O)cc(OCc2ccccc2)c1OC,-79*
O=c1[nH]cnc2c1ncn2[C@@H]1O[C@H](CO)[C@@H](O)[C@H]1O,9
O=C(NC1CCN(Cc2ccccc2)CC1)c1ccc(I)cc1,10
COc1ccc(C(=O)N(c2ccc(C)cc2)C2(C(=O)NCc3ccccc3)CCN(C(C)=O)CC2)cc1,-3
CC(C)NC(=O)NCC1CCN(Cc2cc(C(C)(C)C)n[nH]2)C1 (stereo not given),0
Cc1c(NC(=O)c2ncoc2-c2ccc(F)cc2)c(=O)n(-c2ccccc2)n1C,-32
Cc1cc(F)ccc1NC(=O)CN[C@@H]1C[C@H]2CC[C@@H]1C2,-5
Cc1ccccc1CN1CC[C@H]2[C@H](CC1)S(=O)(=O)CCN2C(=O)c1ccccc1,-4
Cc1cc(C)cc(NC(=O)CN2CCC3(CC2)N=C(c2ccc(C)c(C)c2)C(=O)N3)c1,5
COc1ccc(-c2c(C#N)c(N)nc3c2CCCC3)cc1,13
Cc1ccc(CNC(=O)Cn2ncc3c(N4CCC(C)CC4)ncnc32)cc1,-94*
Cc1ccc(-c2nnc(-c3nc(NCCC4=CCCCC4)c4ccccc4n3)o2)cc1,i
CSc1ccc(C2c3[nH]c4ccccc4c3CCN2C(=O)c2cccc(Cl)c2)cc1 (stereo not given),-18
O=C(OCc1ccco1)c1cccc(S(=O)(=O)N2CCOCC2)c1,10
